# Results reported in the supplement of paper PMC4466140.
# Tests used:
# Experiment in all cases: SPOT peptide array binding signal intensity (averaged, normalized) (arbitrary units (background-subtracted, floor 0; scale differs between SH3 domains)); higher = stronger binding of the SH3 domain to the peptide
# SpBzz1-D2 = target: SpBzz1-D2
# Procedure, shortened: (§1)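 To measure binding, SH3 domains from four yeast species were fused to GST, expressed in E. coli BL21(DE3) and purified on glutathione Sepharose. Each domain was incubated at 10 μg/ml overnight at 4°C on cellulose membranes with synthetic 15-mer peptides whose cysteines were replaced by serines. Anti-GST antibody, an HRP anti-mouse secondary and luminol were used for detection, and images were quantified with Genespotter. Reported binding signal is normalized, background-subtracted spot intensity averaged over replicates, in arbitrary units that differ between domains.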
# SpCyk3 = target: SpCyk3
# Procedure, shortened: as §1
# SpHof1 = target: SpHof1
# Procedure, shortened: as §1
# SpHof1-2 = target: SpHof1-2
# Procedure, shortened: as §1
# SpHof1-3 = target: SpHof1-3
# Procedure, shortened: as §1
# SpHse1 = target: SpHse1
# Procedure, shortened: as §1
# SpLsb1 = target: SpLsb1
# Procedure, shortened: as §1
# SpLsb4 = target: SpLsb4
# Procedure, shortened: as §1
# SpMyo1 = target: SpMyo1
# Procedure, shortened: as §1
# SpNbp2 = target: SpNbp2
# Procedure, shortened: as §1
# SpPex13 = target: SpPex13
# Procedure, shortened: as §1
# SpRvs167 = target: SpRvs167
# Procedure, shortened: as §1
# SpSla1-D1-D2 = target: SpSla1-D1-D2
# Procedure, shortened: as §1
# SpSla1-D3 = target: SpSla1-D3
# Procedure, shortened: as §1
# AgAbp1 = target: AgAbp1
# Procedure, shortened: as §1
# AgBbc1 = target: AgBbc1
# Procedure, shortened: as §1
# AgBem1-D1 = target: AgBem1-D1
# Procedure, shortened: as §1
# AgBzz1-D1 = target: AgBzz1-D1
# Procedure, shortened: as §1
# AgBzz1-D2 = target: AgBzz1-D2
# Procedure, shortened: as §1
# AgCyk3 = target: AgCyk3
# Procedure, shortened: as §1
# AgFus1 = target: AgFus1
# Procedure, shortened: as §1
# AgHof1 = target: AgHof1
# Procedure, shortened: as §1
# AgHse1 = target: AgHse1
# Procedure, shortened: as §1
# AgLsb1 = target: AgLsb1
# Procedure, shortened: as §1
# AgLsb4 = target: AgLsb4
# Procedure, shortened: as §1
# AgMyo5 = target: AgMyo5
# Procedure, shortened: as §1
# AgNbp2 = target: AgNbp2
# Procedure, shortened: as §1
# AgRvs167 = target: AgRvs167
# Procedure, shortened: as §1
# AgSho1 = target: AgSho1
# Procedure, shortened: as §1
# AgSla1-D1-D2 = target: AgSla1-D1-D2
# Procedure, shortened: as §1
# AgSla1-D3 = target: AgSla1-D3
# Procedure, shortened: as §1
# CaAbp1-D1 = target: CaAbp1-D1
# Procedure, shortened: as §1
# CaAbp1-D2 = target: CaAbp1-D2
# Procedure, shortened: as §1
# CaBbc1 = target: CaBbc1
# Procedure, shortened: as §1
# CaBem1-D1 = target: CaBem1-D1
# Procedure, shortened: as §1
# CaBzz1-D1 = target: CaBzz1-D1
# Procedure, shortened: as §1
# CaBzz1-D2 = target: CaBzz1-D2
# Procedure, shortened: as §1
# CaCyk3 = target: CaCyk3
# Procedure, shortened: as §1
# CaFus1 = target: CaFus1
# Procedure, shortened: as §1
# CaHof1 = target: CaHof1
# Procedure, shortened: as §1
# CaHse1 = target: CaHse1
# Procedure, shortened: as §1
# CaLsb1 = target: CaLsb1
# Procedure, shortened: as §1
# CaLsb4 = target: CaLsb4
# Procedure, shortened: as §1
# CaMyo5 = target: CaMyo5
# Procedure, shortened: as §1
# CaNbp2 = target: CaNbp2
# Procedure, shortened: as §1
# CaRvs167 = target: CaRvs167
# Procedure, shortened: as §1
# CaRvs167-3 = target: CaRvs167-3
# Procedure, shortened: as §1
# CaSho1 = target: CaSho1
# Procedure, shortened: as §1
# CaSla1-D1-D2 = target: CaSla1-D1-D2
# Procedure, shortened: as §1
# CaSla1-D3 = target: CaSla1-D3
# Procedure, shortened: as §1
# ScAbp1 = target: ScAbp1
# Procedure, shortened: as §1
# ScBbc1 = target: ScBbc1
# Procedure, shortened: as §1
# ScBem1-D1 = target: ScBem1-D1
# Procedure, shortened: as §1
# ScBzz1-D1 = target: ScBzz1-D1
# Procedure, shortened: as §1
# ScBzz1-D2 = target: ScBzz1-D2
# Procedure, shortened: as §1
# ScCyk3 = target: ScCyk3
# Procedure, shortened: as §1
# ScFus1 = target: ScFus1
# Procedure, shortened: as §1
# ScHof1 = target: ScHof1
# Procedure, shortened: as §1
# ScHse1 = target: ScHse1
# Procedure, shortened: as §1
# ScLsb1 = target: ScLsb1
# Procedure, shortened: as §1
# ScLsb2 = target: ScLsb2
# Procedure, shortened: as §1
# ScLsb3 = target: ScLsb3
# Procedure, shortened: as §1
# ScLsb4 = target: ScLsb4
# Procedure, shortened: as §1
# ScMyo3 = target: ScMyo3
# Procedure, shortened: as §1
# ScMyo5 = target: ScMyo5
# Procedure, shortened: as §1
# ScNbp2 = target: ScNbp2
# Procedure, shortened: as §1
# ScPex13 = target: ScPex13
# Procedure, shortened: as §1
# ScRvs167 = target: ScRvs167
# Procedure, shortened: as §1
# ScSho1 = target: ScSho1
# Procedure, shortened: as §1
# ScSla1-D1-D2 = target: ScSla1-D1-D2
# Procedure, shortened: as §1
# ScSla1-D3 = target: ScSla1-D3
# Procedure, shortened: as §1
# SpAbp1-D1 = target: SpAbp1-D1
# Procedure, shortened: as §1
# SpBbc1 = target: SpBbc1
# Procedure, shortened: as §1
# SpBzz1-D1 = target: SpBzz1-D1
# Procedure, shortened: as §1
binder,measurement,setting,value
RTRRRPPPPPIPSTQ,SPOT peptide array binding signal intensity,SpBzz1-D2,1520
same,SPOT peptide array binding signal intensity,SpCyk3,1
same,SPOT peptide array binding signal intensity,SpHof1,361
same,SPOT peptide array binding signal intensity,SpHof1-2,53.5
same,SPOT peptide array binding signal intensity,SpHof1-3,340
same,SPOT peptide array binding signal intensity,SpHse1,72.2
same,SPOT peptide array binding signal intensity,SpLsb1,370
same,SPOT peptide array binding signal intensity,SpLsb4,1730
same,SPOT peptide array binding signal intensity,SpMyo1,800
same,SPOT peptide array binding signal intensity,SpNbp2,29.5
same,SPOT peptide array binding signal intensity,SpPex13,26.5
same,SPOT peptide array binding signal intensity,SpRvs167,1250
same,SPOT peptide array binding signal intensity,SpSla1-D1-D2,907
same,SPOT peptide array binding signal intensity,SpSla1-D3,2.5
KMSRSPPRPPSLKII,SPOT peptide array binding signal intensity,AgAbp1,329
same,SPOT peptide array binding signal intensity,AgBbc1,145
same,SPOT peptide array binding signal intensity,AgBem1-D1,707
same,SPOT peptide array binding signal intensity,AgBzz1-D1,85.5
same,SPOT peptide array binding signal intensity,AgBzz1-D2,35
same,SPOT peptide array binding signal intensity,AgCyk3,4
same,SPOT peptide array binding signal intensity,AgFus1,180
same,SPOT peptide array binding signal intensity,AgHof1,17
same,SPOT peptide array binding signal intensity,AgHse1,99
same,SPOT peptide array binding signal intensity,AgLsb1,20
same,SPOT peptide array binding signal intensity,AgLsb4,≤ 0
same,SPOT peptide array binding signal intensity,AgMyo5,10.5
same,SPOT peptide array binding signal intensity,AgNbp2,1350
same,SPOT peptide array binding signal intensity,AgRvs167,4.5
same,SPOT peptide array binding signal intensity,AgSho1,228
same,SPOT peptide array binding signal intensity,AgSla1-D1-D2,25
same,SPOT peptide array binding signal intensity,AgSla1-D3,9.25
same,SPOT peptide array binding signal intensity,CaAbp1-D1,734
same,SPOT peptide array binding signal intensity,CaAbp1-D2,1170
same,SPOT peptide array binding signal intensity,CaBbc1,564
same,SPOT peptide array binding signal intensity,CaBem1-D1,83
same,SPOT peptide array binding signal intensity,CaBzz1-D1,1880
same,SPOT peptide array binding signal intensity,CaBzz1-D2,466
same,SPOT peptide array binding signal intensity,CaCyk3,36
same,SPOT peptide array binding signal intensity,CaFus1,974
same,SPOT peptide array binding signal intensity,CaHof1,0.5
same,SPOT peptide array binding signal intensity,CaHse1,58.5
same,SPOT peptide array binding signal intensity,CaLsb1,2.5
same,SPOT peptide array binding signal intensity,CaLsb4,588
same,SPOT peptide array binding signal intensity,CaMyo5,44.5
same,SPOT peptide array binding signal intensity,CaNbp2,1320
same,SPOT peptide array binding signal intensity,CaRvs167,68
same,SPOT peptide array binding signal intensity,CaRvs167-3,≤ 0
same,SPOT peptide array binding signal intensity,CaSho1,939
same,SPOT peptide array binding signal intensity,CaSla1-D1-D2,337
same,SPOT peptide array binding signal intensity,CaSla1-D3,258
same,SPOT peptide array binding signal intensity,ScAbp1,178
same,SPOT peptide array binding signal intensity,ScBbc1,69.5
same,SPOT peptide array binding signal intensity,ScBem1-D1,8
same,SPOT peptide array binding signal intensity,ScBzz1-D1,57
same,SPOT peptide array binding signal intensity,ScBzz1-D2,25.5
same,SPOT peptide array binding signal intensity,ScCyk3,5
same,SPOT peptide array binding signal intensity,ScFus1,463
same,SPOT peptide array binding signal intensity,ScHof1,0.75
same,SPOT peptide array binding signal intensity,ScHse1,99.5
same,SPOT peptide array binding signal intensity,ScLsb1,39.8
same,SPOT peptide array binding signal intensity,ScLsb2,18
same,SPOT peptide array binding signal intensity,ScLsb3,742
same,SPOT peptide array binding signal intensity,ScLsb4,142
same,SPOT peptide array binding signal intensity,ScMyo3,142
same,SPOT peptide array binding signal intensity,ScMyo5,47.2
same,SPOT peptide array binding signal intensity,ScNbp2,2300
same,SPOT peptide array binding signal intensity,ScPex13,464
same,SPOT peptide array binding signal intensity,ScRvs167,123
same,SPOT peptide array binding signal intensity,ScSho1,634
same,SPOT peptide array binding signal intensity,ScSla1-D1-D2,653
same,SPOT peptide array binding signal intensity,ScSla1-D3,270
same,SPOT peptide array binding signal intensity,SpAbp1-D1,177
same,SPOT peptide array binding signal intensity,SpBbc1,6.75
same,SPOT peptide array binding signal intensity,SpBzz1-D1,1270
same,SPOT peptide array binding signal intensity,SpBzz1-D2,79.2
same,SPOT peptide array binding signal intensity,SpCyk3,9
same,SPOT peptide array binding signal intensity,SpHof1,19.5
same,SPOT peptide array binding signal intensity,SpHof1-2,27
same,SPOT peptide array binding signal intensity,SpHof1-3,139
same,SPOT peptide array binding signal intensity,SpHse1,70
same,SPOT peptide array binding signal intensity,SpLsb1,9.75
same,SPOT peptide array binding signal intensity,SpLsb4,1060
same,SPOT peptide array binding signal intensity,SpMyo1,224
same,SPOT peptide array binding signal intensity,SpNbp2,146
same,SPOT peptide array binding signal intensity,SpPex13,17
same,SPOT peptide array binding signal intensity,SpRvs167,92.3
same,SPOT peptide array binding signal intensity,SpSla1-D1-D2,17
same,SPOT peptide array binding signal intensity,SpSla1-D3,138
RPVPRRPSQPLNTLS,SPOT peptide array binding signal intensity,AgAbp1,306
same,SPOT peptide array binding signal intensity,AgBbc1,801
same,SPOT peptide array binding signal intensity,AgBem1-D1,68.5
same,SPOT peptide array binding signal intensity,AgBzz1-D1,100
same,SPOT peptide array binding signal intensity,AgBzz1-D2,89
same,SPOT peptide array binding signal intensity,AgCyk3,1.25
same,SPOT peptide array binding signal intensity,AgFus1,24
same,SPOT peptide array binding signal intensity,AgHof1,32.8
same,SPOT peptide array binding signal intensity,AgHse1,67.5
same,SPOT peptide array binding signal intensity,AgLsb1,94.8
same,SPOT peptide array binding signal intensity,AgLsb4,2090
same,SPOT peptide array binding signal intensity,AgMyo5,≤ 0
same,SPOT peptide array binding signal intensity,AgNbp2,2250
same,SPOT peptide array binding signal intensity,AgRvs167,182
same,SPOT peptide array binding signal intensity,AgSho1,12.8
same,SPOT peptide array binding signal intensity,AgSla1-D1-D2,17
same,SPOT peptide array binding signal intensity,AgSla1-D3,7.12
same,SPOT peptide array binding signal intensity,CaAbp1-D1,456
same,SPOT peptide array binding signal intensity,CaAbp1-D2,805
same,SPOT peptide array binding signal intensity,CaBbc1,1900
same,SPOT peptide array binding signal intensity,CaBem1-D1,34
same,SPOT peptide array binding signal intensity,CaBzz1-D1,388
same,SPOT peptide array binding signal intensity,CaBzz1-D2,189
same,SPOT peptide array binding signal intensity,CaCyk3,413
same,SPOT peptide array binding signal intensity,CaFus1,141
same,SPOT peptide array binding signal intensity,CaHof1,0.25
same,SPOT peptide array binding signal intensity,CaHse1,56.1
same,SPOT peptide array binding signal intensity,CaLsb1,1.25
same,SPOT peptide array binding signal intensity,CaLsb4,2000
same,SPOT peptide array binding signal intensity,CaMyo5,8
